From PubChem
In the library only some 11% were active in any assay of this set; here they are far more common.
3T3 cytotox: kills NIH 3T3 cells. AID 1345082. NIH 3T3 viability, CellTiter-Glo ATP luminescence, 48-72 h. actives 4.3% (n = 94,000). Potency, µM (top dose mostly 96.7 µM), for inactives: top-dose activity change, negative = cytotoxicity, most hits filed as inhibitors; note: nearly all actives have a fitted effect of over 55% in size
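Viability of NIH 3T3 cells after 48 or 72 hr compound treatment at 37 °C was assessed by CellTiter-Glo, with luminescence imaged following a 10 min room-temperature step.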
FLuc inh: inhibitors of firefly (Photinus pyralis) luciferase; P08659; purified P. pyralis luciferase, luminescence, biochemical; Potency, µM (series often up to 115 µM), hits mostly inhibitors; actives 2.5% (n = 76,000); AID 1347043; note: nearly all actives have a fitted effect of over 65% in size
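Luminescence read by CCD imager after adding enzyme (10nM final) to wells holding compound, titrated in qHTS. Substrates 10uM each D-luciferin and ATP; buffer 50mM Tris acetate pH 7.5, 10mM Mg acetate, Tween-20, BSA.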
hNpr1 antagonist: antagonists of human natriuretic peptide receptor Npr1; HEK293 hNpr1 GloSensor cGMP, ANP-stimulated luminescence; actives 1.6% (n = 76,000); AID 1347048; P16066; Potency, µM (doses to about 46.3 µM), for the others: top-dose activity change, negative = inhibition, actives largely listed as inhibitors; calls by dose curve; note: nearly all actives have a fitted effect of over 60% in size
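Compound pre-incubated 30 min at room temperature on GloSensor-loaded HEK293 cells stably carrying hNpr1 and the pGS-40F cGMP biosensor. Stimulation uses hNppA at 0.1 nM final; luminescence is taken at baseline and 20 min post-agonist.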
HEK293 tox: HEK 293 cell cytotoxicity; HEK 293 viability, ATP luminescence (CellTiter-Glo), 48-72 h; Potency, µM (titrated, usually from 115 µM), for inactives: top-dose activity change, negative = cytotoxicity, actives largely listed as inhibitors; actives 6.6% (n = 94,000); AID 1345083; note: nearly all actives have a fitted effect of over 60% in size
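Cytotoxicity was scored by loss of ATP-coupled luminescence (CellTiter-Glo) in HEK 293 cells. Compound treatment ran 48 or 72 hr at 37 degree Celsius, 5% CO2, 95% humidity.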
* marks the source's active call; other numbers are inactive results; i = inactive; ? = inconclusive; nt = no result given; [ ] = another dose, or the depositor's remark. Unless noted, calls come from the whole dose curve; as a rule, active = well fitted curve in the direction sought with a large enough effect; inconclusive = small, poorly fitted or top-dose-only effect, or another doubt; inactive = no such curve, though single readings can be large; an effect the other way counts as inactive or inconclusive. % is set by controls: 0 for no effect and ±100 for the full control effect; potency is the fitted concentration of half-maximal effect.

SMILES	3T3 cytotox	FLuc inh	hNpr1 antagonist	HEK293 tox
COc1cc(-c2ccnc3nc(Cc4cc(F)cc(F)c4)nn23)cc(OC)c1OC	?	i	0%	?
CC(C)(C)C(=O)NC1CCN(C(=O)c2ccc(-c3ncccc3C#N)cc2)CC1	?	nt	nt	-28%
COc1ccc(-c2cc(-c3cccnc3)c3cncn3c2)cc1OC	35µM*	i	0%[70.6 µM]	?
Cn1nc(C2CCN(C(=O)c3ccc(F)cc3)CC2)n(Cc2ccccc2)c1=O	?	nt	nt	-21%
CCCCN(C)C(=O)c1cccc2c1CCN2C(=O)Nc1ccc(OC)cc1	-21%	18µM*	-8%	?
CC(C)NC(=O)c1ccc2nc(-c3ccccn3)oc2c1	?	nt	nt	45µM*
O=C1Nc2ccccc2CC12CCN2Cc1ccc(F)cc1 (stereo not drawn)	-25%[138 µM]	i	0%[70.6 µM]	?
COCC1CN(C2CCC2)CC12CCN(C(=O)COc1cccc(C)c1)CC2 (stereo not drawn)	?	i	-26%	?
O=C(Nc1cccc(-n2cccn2)c1)C1CCCN(Cc2cccc(F)c2F)C1 (stereo not drawn)	?	i	-14%	32µM*
N#CC1CCN(C(=O)c2nc(-c3cc(Cl)cc(Cl)c3)c3ccccn23)CC1	?	i	-4%	25µM*
COc1cc(F)ccc1C(C(=O)O)N1CCC(Oc2cccc(F)c2)CC1 (stereo not drawn)	-8%	i	7%	-1%
CC(C)CC(=O)N1CCCC(c2noc(COc3ccccc3F)n2)C1 (stereo not drawn)	?	i	-21%	?
Cn1nc(C(=O)N2CCN(c3cc(-c4ccccc4)[nH]n3)CC2)c2ccccc21	?	i	6%	?
Cc1cccc(OCC(=O)N2CCC(c3n[nH]c(=O)n3-c3ccccc3)CC2)c1	7.1µM*	i	-13%	12%
COc1ccc(-c2cn3c(n2)N(C(=O)c2cccs2)CCC3)cc1	3%	35µM*	-4%	?
CN(Cc1cccnc1)c1ccc2ncc(Nc3ccc4c(c3)OCO4)n2n1	?	i	-30%[70.6 µM]	?
Cn1ccnc1C(=O)N1CCC(Cc2ccc(CCC(=O)N3CCCC3)cc2)CC1	?	nt	nt	40µM*
CNC(=O)c1cc(C2CC2)nc2c1c(C1CCCN(C(=O)N(C)C)C1)nn2C (stereo not drawn)	-22%	nt	nt	-15%
COc1ccc(CCC(=O)N2CC[C@H]3C(=O)NCCCCCCN(Cc4ccncc4)[C@@H]3C2)cc1	?	i	4%	1%
Cc1nc(C2CC23CCN(S(=O)(=O)c2c(C)noc2C)CC3)no1 (stereo not drawn)	?	nt	nt	-25%
O=C(N[C@H]1CCN2C(=O)c3cc(-c4ccccc4)ccc3NC(=O)[C@H]12)c1cccs1	-17%[174 µM]	i	-17%[70.6 µM]	-23%[172 µM]
O=C(Nc1cccc(C(F)(F)F)c1)N[C@H]1[C@H](O)[C@@H](Oc2ccccc2)[C@@H]2OC[C@H]1O2	79µM*	i	-28%[70.6 µM]	?
COc1cncc(Nc2cnc3ccc(-c4ccc(F)cc4)nn23)c1	79µM*	i	-24%[70.6 µM]	100µM*
O=C(Nc1ccc2c(N3CCCC3)ncnc2c1)c1ccc(Cl)cc1	?	i	-8%	-26%
Cc1cc2cc(-c3c(C)noc3C)nc(-c3ccc([S+](C)(=O)[O-])cc3)c2o1	?	i	1%[70.6 µM]	-20%[172 µM]
SMILES	3T3 cytotox	FLuc inh	hNpr1 antagonist	HEK293 tox
COc1ccc(OC)c(NC(=O)Cn2cccc2-c2nc(-c3ccc(F)cc3)no2)c1	?	i	7%	?
CNC(=O)[C@H]1C[C@]2(CCCCN(CCO)C2=O)N(C(=O)Nc2ccccc2)[C@H]1c1ccco1	?	nt	nt	1%
Cc1ccc(-c2ccc(CN)cc2)c(C)c1	32µM*	nt	nt	32µM*
COc1ccc(-c2cc(C(=O)NCc3cccc(C(F)(F)F)c3)c3cnn(C)c3n2)cc1	32µM*	nt	nt	35µM*
Cc1nc(-c2ccccc2)n(CC(=O)Nc2ccc(F)cc2)c(=O)c1CCO	?	i	-11%	?
O=C(NCc1ccccc1F)c1ccc2nc(-c3cccnc3Cl)oc2c1	?	nt	nt	100µM*
O=C(NCC1Cn2cccc2CN1Cc1ccccc1)c1n[nH]c2ccccc12 (stereo not drawn)	?	14µM*	-27%	?
